# Results reported in PubChem BioAssay AID861 (The Scripps Research Institute Molecular Screening Center, 2007).
# Hit rate of the full screen: of about 200,000 compounds, about 360 (0.18%) were called active. This is one part of a sample in which actives are shown more often than they occur. Unmarked numbers belong to inactive results. Cut-off read from the data, not from the text of the source: active = inhibition above about 25%; inactive = the rest.
# Molecular target: Toll-like receptor 4 (Homo sapiens) + Myeloid differentiation primary response protein MyD88 (Homo sapiens) (UniProt O00206+Q99836)
# Sequence (O00206 whole entry, looked up): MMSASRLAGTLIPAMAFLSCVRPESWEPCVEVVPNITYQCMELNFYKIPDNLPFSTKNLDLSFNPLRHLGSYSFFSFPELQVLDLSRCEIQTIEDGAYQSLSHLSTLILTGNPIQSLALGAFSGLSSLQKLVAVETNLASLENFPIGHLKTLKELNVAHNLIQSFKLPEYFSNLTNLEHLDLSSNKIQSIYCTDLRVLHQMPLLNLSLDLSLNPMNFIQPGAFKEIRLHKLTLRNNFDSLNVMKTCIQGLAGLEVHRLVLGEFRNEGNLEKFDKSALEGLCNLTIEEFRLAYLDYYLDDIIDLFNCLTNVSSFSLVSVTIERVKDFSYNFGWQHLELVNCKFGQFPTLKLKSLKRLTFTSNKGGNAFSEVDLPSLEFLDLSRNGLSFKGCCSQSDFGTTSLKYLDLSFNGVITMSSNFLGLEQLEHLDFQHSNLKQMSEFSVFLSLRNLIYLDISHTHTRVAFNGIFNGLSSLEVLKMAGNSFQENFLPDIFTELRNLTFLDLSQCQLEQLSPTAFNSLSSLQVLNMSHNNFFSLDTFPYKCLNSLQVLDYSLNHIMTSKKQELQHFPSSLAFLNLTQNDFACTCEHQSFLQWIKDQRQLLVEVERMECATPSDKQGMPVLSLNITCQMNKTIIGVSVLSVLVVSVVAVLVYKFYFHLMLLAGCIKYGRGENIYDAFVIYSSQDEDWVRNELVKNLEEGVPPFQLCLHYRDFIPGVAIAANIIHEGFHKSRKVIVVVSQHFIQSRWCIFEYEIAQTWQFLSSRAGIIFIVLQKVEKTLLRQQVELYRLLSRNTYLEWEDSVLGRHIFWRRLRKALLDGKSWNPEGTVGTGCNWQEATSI
# Sequence (Q99836 whole entry, looked up): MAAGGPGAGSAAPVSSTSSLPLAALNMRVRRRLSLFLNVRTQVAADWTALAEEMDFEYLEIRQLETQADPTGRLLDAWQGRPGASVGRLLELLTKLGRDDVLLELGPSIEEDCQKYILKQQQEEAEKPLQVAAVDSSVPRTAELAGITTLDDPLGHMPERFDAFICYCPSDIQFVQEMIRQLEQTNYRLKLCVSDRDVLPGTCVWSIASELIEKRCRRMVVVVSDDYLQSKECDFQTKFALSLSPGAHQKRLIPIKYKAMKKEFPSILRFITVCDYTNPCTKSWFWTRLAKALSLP
# Assay: disruptors of TLR4 binding to MyD88 – cell-based, HeLa CL3-4, BLA complementation, FRET ratio, primary screen (AID 861);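 note: 0% = vehicle and 100% = reference inhibitor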
# Conditions: HeLa CL3-4 TLR4/MyD88 BLA complementation, at 8.4 µM, active compounds read high
row,Compound,inhibition
1,CCC1C(=O)c2ccccc2N(C)C1=O (centres undefined),3.79%
2,CC(C)c1csc(CN2CCC(CO)(Cc3ccccc3)CC2)n1,-3.76%
3,O=C(CSc1nnc(Nc2ccccc2)s1)Nc1cccnc1Cl,-6.41%
4,COc1cccc(C(=O)Nc2cc3c(cc2Br)OCCCO3)c1,5.11%
5,O=c1cnnc(Nc2ccccc2F)[nH]1,6.52%
6,O=C(CN1CCCCC1)Nc1ccccc1Cl,-3.05%
7,O=C(Cn1nnc(-c2ccccc2)n1)N/N=C/c1ccc(-c2ccc(Cl)cc2)o1,8.21%
8,Cc1cccc(C(=O)N2CCc3c([nH]c4ccccc34)C2CC(C)C)n1 (centres undefined),-16.4%
9,COc1ccc(Cc2nnc(N/N=C/c3ccccc3O)[nH]c2=O)cc1OC,-8.91%
10,CCN(CC(=O)NC1CCS(=O)(=O)C1)S(=O)(=O)c1ccccc1 (centres undefined),1.44%
11,O=C(CCN1C(=O)c2ccncc2C1=O)Nc1cc(F)ccc1F,1.62%
12,O=C(Cc1ccccc1)NCc1ccc(F)cc1,-9.59%
13,COC(=O)c1nc2n(n1)C(c1ccc([N+](=O)[O-])cc1)C(C(=O)Nc1ccc(Cl)cc1)=C(C)N2 (centres undefined),4.62%
14,O=C(Cc1csc(Nc2nc(=S)[nH]c3ccccc23)n1)NCCCN1CCN(c2cccc(Cl)c2)CC1,-1.51%
15,Cc1cccc(C)c1N1CCN(S(=O)(=O)N2CCCCC2)CC1,-5.18%
16,Cc1cc(F)ccc1S(=O)(=O)N1CCCOC1CNC(=O)C(=O)NCCC1=CCCCC1 (centres undefined),-6.72%
17,O=C(Nc1ccc(-n2ccnc2P(=O)(O)c2ccccc2)cc1)c1ccccc1Br,-8.07%
18,COc1ccc(C2OCC3(CO2)SC(=O)NC3=O)cc1OC (centres undefined),6.58%
19,O=C(COC(=O)Cc1ccc(F)cc1)Nc1cc(S(=O)(=O)N2CCOCC2)ccc1N1CCCC1,-6.48%
20,CCc1cccc(NC(=O)CCC(=O)O)c1,-11%
21,CC1=NN(C(=O)CCc2ccccc2O)C(O)(C(F)(F)F)C1 (centres undefined),-5.78%
22,CCCCCCCCn1c2c(c(=N)c3c1CCC3)CCCC2,28.8% (active)
23,Nc1nc(SCC(=O)NCCN2CCOCC2)nc2sc3c(c12)CCC3,4.71%
24,O=C(Nc1nnc(-c2ccco2)o1)c1ccc(S(=O)(=O)N2CCOCC2)cc1,9.33%
25,CCN(CC)c1ccc2cc(C(=O)O)c(=O)oc2c1,2.27%

row,Compound,inhibition
1,O=C(CO/N=C/c1ccccc1OC(F)F)NC1CCCC1,16.4%
2,O=C(NCCc1ccc(F)cc1)c1n[nH]c2ccccc12,-4.67%
3,Cc1nnc(SCC(=O)N2c3ccccc3C(C)(c3ccc(Cl)cc3)CC2(C)C)s1 (centres undefined),-17.2%
4,CCCCN(CC)C(=O)c1ccc2c(c1)OCO2,-2.02%
5,CCOc1ccc(C(C)=O)cc1COC(=O)c1cnc(Cl)c(Cl)c1,15.1%
6,CC(=O)Nc1ccc(S(=O)(=O)NC(C)C(=O)OCC(=O)NC2CCCC2)cc1 (centres undefined),-2.35%
7,COc1ccc(-c2oc3ncn(Cc4ccco4)c(=N)c3c2-c2ccc(OC)cc2)cc1,-4.97%
8,Cc1ccc(NC(=O)c2cc([N+](=O)[O-])ccc2Cl)c(O)c1,-13.5%
9,CC(Oc1ccc(Br)cc1Br)C(=O)NC1CCCC1 (centres undefined),-3.01%
10,CCOc1cc(NC(=S)NCc2ccco2)c(OCC)cc1NC(=O)c1ccco1,-15.2%
11,CCN(CC)S(=O)(=O)c1cc([N+](=O)[O-])ccc1N=Nc1c(O)n(C)c2ccccc12,6.59%
12,Cc1cc(C)n(CCNCc2c(C(=O)N3C[C@@H](C)O[C@@H](C)C3)nc3ccc(Cl)cn23)n1,-4.55%
13,CC(C)CCN1C(=O)c2ccc(C(=O)Nc3cccc(S(N)(=O)=O)c3)cc2C1=O,1.58%
14,CCN1CCC2(CCN(Cc3cn[nH]c3-c3ccc(OC)c(F)c3)C2)C1 (centres undefined),-1.36%
15,Cn1cc(CN2CCC(C(O)CCc3ccccc3)CC2)c(-c2ccccc2F)n1 (centres undefined),-13.8%
16,O=C(CNC1CCCCC1)NCC1(c2ccccc2)CCCC1,-4.02%
17,C[n+]1ccc(/C=C/c2c[nH]c3ccccc23)cc1,35.4% (active)
18,COc1ccc(C2CC(c3cccs3)=NN2c2ccc(F)cc2)cc1OC (centres undefined),5.58%
19,O=C(Nc1ccccc1)O/N=C1\CCCCC1c1ccc([N+](=O)[O-])cc1[N+](=O)[O-] (centres undefined),5.14%
20,CC1CCN(c2ccc([N+](=O)[O-])cc2C(N)=O)CC1,12.4%
21,C=C1c2cc(CC)ccc2NC(=O)N1c1ccc(C)cc1,1.66%
22,CCCCN(C(=O)COc1ccc(NC(C)=O)cc1)C1CCS(=O)(=O)C1 (centres undefined),5.19%
23,COc1ccccc1CC(=O)Nc1ccc(F)cc1F,-14.3%
24,CCc1ccc2c(c1)C1(NN=C(c3ccccc3)S1)C(=O)N2 (centres undefined),25.3% (active)
